The nature of assay [1]: NCI Yeast Anticancer Drug Screen. Data for the rad50 strain (AID 155).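 Further: 0% = growth of vehicle-only cultures of the same strain.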 The settings on record: S. cerevisiae rad50 strain growth inhibition; at 50.0 µM; hits give high values. Summed up: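 Compounds were tested on a yeast strain with an engineered DNA damage repair alteration; the reported value is growth inhibition normalised to vehicle treatment.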
A short description of assay [2]: NCI Yeast Anticancer Drug Screen. Data for the mec2-1 strain (AID 157). As to conditions: S. cerevisiae mec2-1 strain, at 50.0 µM, hits give high values. Summed up:
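Each compound was tested on mec2-1 yeast, a strain altered in DNA damage repair or cell cycle control. Growth inhibition is reported relative to vehicle.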

Assay [3] can be described thus: NCI Yeast Anticancer Drug Screen. Data for the sgs1 mgt1 strain (AID 161).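 Further: 0% = growth of cultures given vehicle only.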 As to conditions: S. cerevisiae sgs1 mgt1 strain, at 50.0 µM, hits give high values. Summed up: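 Inhibition of yeast growth, normalised to vehicle-treated controls, is reported for a strain bearing genetic alterations in DNA damage repair.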
Assay [4] can be described thus: NCI Yeast Anticancer Drug Screen. Data for the cln2 rad14 strain (AID 165).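 Further: 0% = growth equal to vehicle treated cultures.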 As to conditions: S. cerevisiae cln2 rad14 strain, at 50.0 µM, hits give high values. A digest of the protocol:
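Test compounds were added to cln2 rad14 yeast cultures; inhibition of growth was then determined by comparison with vehicle treatment.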

A short description of assay [5]: NCI Yeast Anticancer Drug Screen. Data for the bub3 strain (AID 167). The settings on record: S. cerevisiae bub3 mutant strain, at 50.0 µM, hits give high values. Summed up:
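Growth of a checkpoint-deficient yeast mutant is measured after compound exposure. Values represent inhibition relative to vehicle.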

Assay [6] can be described thus: NCI Yeast Anticancer Drug Screen. Data for the mlh1 rad18 strain (AID 175). The settings on record: S. cerevisiae mlh1 rad18 strain growth inhibition; at 50.0 µM; hits give high values. A digest of the protocol:
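Inhibition values reflect reduced growth of mutant yeast versus vehicle-treated controls following compound exposure; the mutations affect DNA damage repair.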

The structures appear in SMILES notation. About 79,000 compounds went through this panel and 15% of them were active in at least one assay; those are over-represented in the sample as a whole. Unmarked numbers belong to inactive results. The source made the active and inactive calls. No stated cut-off is given here; in the data, active means growth inhibition above about 70%; inactive means the rest.

As to `CC(C)NCC1CCCO1` (stereo not given), the growth inhibition in assay [1] was -6.65%; in assay [2], -23.2%; in assay [3], -16.4%; in assay [4], 4.9%; in assay [5], -5.7%; in assay [6], -7.85%.
As for `O=C(O)c1ccc(Br)cc1C(=O)O`, the growth inhibition in assay [1] is 7.6%; in assay [2], 3.6%; in assay [3], 1.5%; in assay [4], 4.35%; in assay [5], 4.65%; in assay [6] it was -1.6%.
Regarding `O=c1c2ccccc2[nH]c2c(O)ccc(O)c12`, the growth inhibition is 18.3% in assay [1]; -1.65% in assay [2]; 6.55% in assay [3]; 7.65% in assay [4]; -1.55% in assay [5]; 12.7% in assay [6].
In the case of `CC1=C(C)Cc2c(-c3ccccc3)oc(-c3ccccc3)c2C1`, the growth inhibition in assay [1] was -13.3%; in assay [2], -12.4%; in assay [3] it was 0.7%; in assay [4], 25.8%; in assay [5], -7.95%; in assay [6] it was -16.4%.
Regarding `CC1(c2ccccc2)SCCS1`, the growth inhibition in assay [1] was 4.9%; in assay [2], 2.05%; in assay [3] it was -7.7%; in assay [4], -34.3%; in assay [5], -13.9%; in assay [6] it was -6.4%.
For the molecule `COC(=O)Cc1[nH]c(C(=O)OC)c(C)c1C(=O)OC`, the growth inhibition is -6.7% in assay [1]; -7.45% in assay [2]; -3.15% in assay [3]; -21.1% in assay [4]; -6.95% in assay [5]; -2.2% in assay [6].
As to `O=C1c2scnc2-c2nccc3c2c1nc1ccccc13`, the growth inhibition in assay [1] was 60.3%; in assay [2], 75.5% (active); in assay [3], 66.8%; in assay [4] it was 53.2%; in assay [5], 80.9% (active); in assay [6], 74.9% (active).
For the molecule `CC1N(N2C(=O)CS(=O)(=O)C2C)C(=O)CS1(=O)=O` (stereo not given), the growth inhibition in assay [1] was 11.2%; in assay [2], -3.95%; in assay [3], 25.3%; in assay [4] it was 15.1%; in assay [5] it was 1.35%; in assay [6], 37%.
In the case of `CC1CCCC/C1=N\N(C)C` (stereo not given), the growth inhibition in assay [1] was -44%; in assay [2], -19.9%; in assay [3], -12.8%; in assay [4] it was -29.6%; in assay [5], -5.65%; in assay [6] it was 2.7%.
Turning to `COc1cc(C(c2cc3c(cc2O)OCO3)n2ccnc2)cc(OC)c1OC` (stereo not given), the growth inhibition was -15.2% in assay [1]; 1.6% in assay [2]; -13.1% in assay [3]; 8.75% in assay [4]; 2.9% in assay [5]; 13.1% in assay [6].
On to `O=C1c2ccccc2C(=O)N1C/C(Cl)=C/Cl`, for which the growth inhibition in assay [1] was -21.9%; in assay [2] it was -6.5%; in assay [3], -11.4%; in assay [4], -3.65%; in assay [5], 8.75%; in assay [6], -22.6%.
For `O=C(Nc1ccccc1F)C(c1ccccc1)c1ccccc1`, the growth inhibition in assay [1] was 14.8%; in assay [2], 8.95%; in assay [3], 3.25%; in assay [4], -1.45%; in assay [5], 11.8%; in assay [6] it was 4%.
For `CC(=O)Oc1c(/C=C/c2ccccc2)c(OC(C)=O)c2cc(Br)ccc2c1OC(C)=O`, the growth inhibition is 13.1% in assay [1]; 28.2% in assay [2]; 25.2% in assay [3]; -27% in assay [4]; -17.2% in assay [5]; 29.6% in assay [6].
Take `CC(C)(c1ccccc1)c1ccc(Oc2ccc(C#N)c(C#N)c2)cc1`: the growth inhibition in assay [1] was -27.2%; in assay [2], -7.6%; in assay [3], -14%; in assay [4] it was 3.3%; in assay [5], -35.8%; in assay [6] it was -21.6%.
Take `Oc1ccc(C(c2ccc(O)cc2)c2ccc(O)cc2)cc1`: the growth inhibition in assay [1] is 2.1%; in assay [2], 3.9%; in assay [3] it was 29.9%; in assay [4], 19.1%; in assay [5], 22.1%; in assay [6], -18.2%.
As for `C/C(=N/NC(=S)Nc1cccc(Cl)c1)c1cccc(/C(C)=N\NC(=S)Nc2cccc(Cl)c2)n1`, the growth inhibition in assay [1] was 47%; in assay [2], 46%; in assay [3] it was 62.6%; in assay [4] it was 20.3%; in assay [5], 62.4%; in assay [6], 56.9%.
As to `CC(=O)Nc1nnc(S(C)(=O)=O)s1`, the growth inhibition in assay [1] was -29.6%; in assay [2] it was -29%; in assay [3], -55.6%; in assay [4], 7.25%; in assay [5], -36.9%; in assay [6] it was -33%.
Turning to `CCC(O)C(C)C(O)CC` (stereo not given), the growth inhibition in assay [1] is 7.9%; in assay [2] it was 14.7%; in assay [3], 2.6%; in assay [4] it was 13.3%; in assay [5] it was 13.2%; in assay [6], 17.5%.
Regarding `O=C(OCc1ccccc1)C1CC1` (tested in a mixture with another compound), the growth inhibition in assay [1] is 12.1%; in assay [2], 14.8%; in assay [3] it was 15.4%; in assay [4] it was 6.1%; in assay [5], 20.8%; in assay [6] it was 25.2%.
On to `CCOC(=O)C(C)CC(=O)C(C)CC(=O)C(C)C` (stereo not given), for which the growth inhibition in assay [1] is -9.95%; in assay [2], 6.1%; in assay [3] it was -13.3%; in assay [4] it was -14.2%; in assay [5], -9.75%; in assay [6], -5.05%.

For the origin of these results see PubChem BioAssay (NCI).
